Consider 8 compounds from PubChem BioAssay (Tox21).

Assay [1] in a line: qHTS assay to identify small molecule agonists of the estrogen receptor alpha (ER-alpha) signaling pathway in the presence of an antagonist - cell viability counter screen (AID 1259386).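 Note: series mostly up to about 92 µM; cells exposed to compounds for 22 h at 37 °C before the viability read; nearly all actives have a fitted effect of over 30% in size.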 In outline: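 Steps: 5-day stripped-FBS culture; seed and incubate 24hr; add ICI-182,780 (10.0nM final); pin 15-point compound titration; incubate 22hr at 37C; add CellTiter-Fluor at 21hr; read fluorescence.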
On the technique in general: qHTS replaces the single test concentration by a dilution series.

Assay [2] concerns the target Progesterone receptor (Homo sapiens) (UniProt P06401). Briefly: qHTS assay to identify small molecule agonists of the progesterone receptor (PR) signaling pathway (AID 1346784; calls by dose curve; note: nearly all actives have a fitted effect of over 30% in size). In outline:
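Seed PR-UAS-bla HEK 293T cells (2% charcoal-stripped FBS), incubate 6 hr at 37C; add compounds in DMSO, 16 hr at 37C; add LiveBLAzer B/G substrate, 2 hr RT; read fluorescence intensity.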

The target is the same in assay [3]. Description: qHTS assay to identify small molecule antagonists of the progesterone receptor (PR) signaling pathway (AID 1346795; active = well fitted inhibition curve with a large enough effect in the signal ratio in the repeat runs, not every such curve was filed as active; the % refers to the signal ratio). Summed up: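 Screening used a GripTite HEK293T line with PR-responsive UAS-beta-lactamase. Cells were challenged with compound in the presence of 1 nM R5020 final for 16 hr at 37C; B/G FRET substrate, 2 hr room temperature, fluorescence.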

Assay [4] in a line: qHTS assay to identify small molecule antagonists of the progesterone receptor (PR) signaling pathway - cell viability counter screen (AID 1346798). Note: series mostly up to about 92 µM; nearly all actives have a fitted effect of over 50% in size. Summed up:
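Measures cytotoxicity in parallel with the PR antagonist reporter read: HEK293T PR-UAS-bla cells get compound and R5020 for 16 hr, and remaining viable cells are quantified by CellTiter-Glo luminescence.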

Assay [5] is described as follows: qHTS assay to identify small molecule agonists of the progesterone receptor (PR) signaling pathway - cell viability counter screen (AID 1346799; calls by dose curve; note: nearly all actives have a fitted effect of over 45% in size). Summed up: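 Using the same plates as the PR reporter screen, HEK293T PR-UAS-bla cells received compounds for 16 hr at 37C and were then lysed with CellTiter-Glo; luminescence was read 30 min later at room temperature.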

Assay [6] in a line: qHTS assay to identify small molecule antagonists of the TGF-beta/Smad signaling pathway - cell viability counter screen (AID 1346824). Note: nearly all actives have a fitted effect of over 50% in size. Summed up: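 Cytotoxicity counter-screen run in the same wells as the beta-lactamase Smad reporter read: CellTiter-Glo luminescence after 30 min at room temperature. HEK 293T SBE-bla cells had 5 hr compound exposure at 37 C with TGF-beta1 (0.25 ng/mL stock).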

Assay [7] in a line: qHTS assay to identify small molecule agonists of the TGF-beta/Smad signaling pathway - cell viability counter screen (AID 1346829). Note: top concentration of the series differs between compounds; nearly all actives have a fitted effect of over 45% in size. In outline:
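Here the cytotoxicity of library compounds is measured in SBE-bla HEK 293T cells treated for 5 hr, using CellTiter-Glo added to wells already read for the beta-lactamase reporter.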

Assay [8] in a line: qHTS assay to identify small molecule agonists of the TGF-beta/Smad signaling pathway (AID 1346859; active = well fitted activation curve with a large enough effect in the signal ratio in the repeat runs, not every such curve was filed as active; the % refers to the signal ratio; note: series mostly up to about 77 µM). Summed up:
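Beta-lactamase reporter activity downstream of Smad binding elements was measured in stably transfected HEK 293T cells; compounds were incubated for 5 hr, substrate for 2 hr at room temperature.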

The target in assay [9] is Thyrotropin-releasing hormone receptor (Homo sapiens) (UniProt P34981). Description: qHTS assay to identify small molecule antagonists of the thyrotropin-releasing hormone receptor (TRHR) signaling pathway (AID 1346877; active = well fitted inhibition curve with a large enough effect in the repeat runs, not every such curve was filed as active; note: series mostly up to about 51 µM). In outline: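 Human TRHR in HEK293 cells; inhibition of the intracellular calcium rise triggered by 1 nM TRH was followed by fluorescence over 3 min. Compounds were run at 15 concentrations, three replicates each.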
Thyrotropin-releasing hormone receptor (Homo sapiens), sequence (P34981 whole entry, looked up): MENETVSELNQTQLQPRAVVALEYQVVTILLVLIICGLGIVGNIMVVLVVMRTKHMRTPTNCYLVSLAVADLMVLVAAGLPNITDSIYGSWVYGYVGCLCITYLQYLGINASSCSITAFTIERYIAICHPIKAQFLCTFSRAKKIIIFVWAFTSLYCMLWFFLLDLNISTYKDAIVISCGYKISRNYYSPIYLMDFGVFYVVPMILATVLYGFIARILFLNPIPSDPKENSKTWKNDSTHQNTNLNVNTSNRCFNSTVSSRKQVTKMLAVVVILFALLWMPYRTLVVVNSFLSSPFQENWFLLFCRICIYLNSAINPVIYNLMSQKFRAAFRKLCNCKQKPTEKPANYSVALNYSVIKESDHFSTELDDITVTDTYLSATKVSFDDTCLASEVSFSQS

Assay [10] has the same target. Description: qHTS assay to identify small molecule agonists of the thyrotropin-releasing hormone receptor (TRHR) signaling pathway (AID 1346891; calls by dose curve;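 note: HEK293 cells expressing TRHR with calcium dye readout; series mostly up to about 58 µM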). In outline: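 Overnight-plated (18 h, 37 °C, 5% CO2) TRHR-Hek293 cells; 2 h calcium dye at 37 °C; compound in DMSO; 3-min kinetic fluorescence read.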
A short description of assay [11]: Human pregnane X receptor (PXR) small molecule agonists, qHTS cell viability counter screen (AID 1346977). Note: nearly all actives have a fitted effect of over 50% in size. In outline:
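After a 5hr pre-incubation, PXR-Luc HepG2 cells received compounds plus positive control in DMSO and were kept 24hr at 37C. Cell viability was quantified by fluorescence from CellTiter-Fluor added for the final hour.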

Assay [12] in a line: Caspase-3/7 induction in HepG2 cells by small molecules, qHTS assay (AID 1346978). Note: nearly all actives have a fitted effect of over 15% in size. In outline:
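Caspase-3/7 induction was measured by Caspase-Glo 3/7 luminescence (30 min, room temperature) after a 17 hr compound exposure of wild-type HepG2 cells seeded at 2,000 per well and pre-incubated 5 hr.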

Assay [13] is described as follows: Caspase-3/7 induction in CHO-K1 cells by small molecules, qHTS assay (AID 1346980). Note: nearly all actives have a fitted effect of over 15% in size. In outline:
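Luminescent Caspase-Glo 3/7 read (30min, room temperature) quantified apoptosis induction. Cells were wild-type CHO-K1, treated with compound for 17hr at 37 C and 5% CO2.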

Assay [14] in a line: Caspase-3/7 induction in HepG2 cells by small molecules, qHTS cell viability counter screen (AID 1346981). Note: series mostly up to about 92 µM; nearly all actives have a fitted effect of over 30% in size. In outline:
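The parent HepG2 line is plated at 2,000 cells per well and rested 5 hr before compound pinning from DMSO stocks. Following a 16-hr treatment at 37 C, a fluorogenic live-cell substrate (CellTiter-Fluor) reports viability after 1 hr.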

For assay [15], the target named is Nuclear receptor subfamily 1 group I member 2 (Homo sapiens) (UniProt O75469). Description: Human pregnane X receptor (PXR) small molecule agonists, qHTS assay (AID 1346982). Note: nearly all actives have a fitted effect of over 35% in size. Note: potency is the fitted concentration of half-maximal effect. In outline:
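After plating in 5% charcoal-stripped FBS and a 5 hr rest, PXR-Luc HepG2 cells received compounds in DMSO. Following 24 hr at 37 C, ONE-Glo was added and light output read.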

The nature of assay [16]: Caspase-3/7 induction in CHO-K1 cells by small molecules, qHTS cell viability counter screen (AID 1346979). Note: nearly all actives have a fitted effect of over 35% in size. Summed up:
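Multiplexed with Caspase-Glo 3/7 in CHO-K1 cells, this counter screen added CellTiter-Fluor after 16hr of compound exposure and recorded fluorescence 1hr later.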

The target of assay [17] is Cytochrome P450 2D6 (Homo sapiens) (UniProt P10635). Description: Cytochrome P450 Family 2 Subfamily D Member 6 (CYP2D6) small molecule antagonists: luciferase reporter qHTS assay (AID 1671196). Note: nearly all actives have a fitted effect of over 50% in size. Note: potency is the fitted concentration of half-maximal effect. In outline: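 Quantitative HTS of Tox21 chemicals against CYP2D6 using a luminescent proluciferin substrate. After NADPH addition, 1 h room-temperature reaction; luminescence recorded 20 min post detection reagent.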
Cytochrome P450 2D6 (Homo sapiens), sequence (P10635 whole entry, looked up): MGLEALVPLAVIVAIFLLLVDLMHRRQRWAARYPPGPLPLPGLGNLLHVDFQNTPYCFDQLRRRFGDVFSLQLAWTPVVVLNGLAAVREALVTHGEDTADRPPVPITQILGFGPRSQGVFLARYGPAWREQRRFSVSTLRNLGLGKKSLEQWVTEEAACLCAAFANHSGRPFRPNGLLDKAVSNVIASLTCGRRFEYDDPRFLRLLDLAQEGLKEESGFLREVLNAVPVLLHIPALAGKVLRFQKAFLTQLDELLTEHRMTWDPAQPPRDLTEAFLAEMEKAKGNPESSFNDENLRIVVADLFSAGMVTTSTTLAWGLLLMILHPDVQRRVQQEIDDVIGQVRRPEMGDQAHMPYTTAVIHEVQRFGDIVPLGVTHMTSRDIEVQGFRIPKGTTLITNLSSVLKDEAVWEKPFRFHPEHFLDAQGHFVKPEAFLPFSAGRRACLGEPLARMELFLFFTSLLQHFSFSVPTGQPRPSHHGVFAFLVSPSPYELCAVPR
Background: In a reporter assay the amount or activity of a reporter protein is the signal.

Assay [18] deals with Nuclear receptor subfamily 1 group I member 2 (Homo sapiens) (UniProt O75469). Description: CYP3A4 induction through human pregnane X receptor (PXR) by small molecules, qHTS assay (AID 1346984). Note: nearly all actives have a fitted effect of over 40% in size. Summed up:
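Human PXR activation is tracked via CYP3A4 promoter-luciferase in DPX-2 (HepG2) cells. Compounds treat cells for 24hr at 37C, and luminescence is read after One-Glo.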

The target is the same in assay [19]. Description: Human pregnane X receptor (PXR) activation by small molecules, qHTS assay (AID 1346985). Note: nearly all actives have a fitted effect of over 40% in size. In outline: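 DPX-2 cells (HepG2 co-transfected with a PXR response element and a CYP3A4-promoter luciferase construct) were seeded at 2,000 per well, rested 5 hr at 37C, then exposed to DMSO-dissolved compounds for 24 hr. Activation was read as luciferase luminescence.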

Unmarked numbers belong to inactive results. Results filed as inconclusive are left out. Calls of active or inactive are those of the source. Unless noted, calls come from the whole dose curve; as a rule, active = well fitted curve in the direction sought with a large enough effect in the repeat runs; inconclusive = weak or mixed curves; inactive = no such curve, though single readings can be large; an effect the other way counts as inactive or inconclusive.

Nuclear receptor subfamily 1 group I member 2 (Homo sapiens), sequence (O75469 whole entry, looked up): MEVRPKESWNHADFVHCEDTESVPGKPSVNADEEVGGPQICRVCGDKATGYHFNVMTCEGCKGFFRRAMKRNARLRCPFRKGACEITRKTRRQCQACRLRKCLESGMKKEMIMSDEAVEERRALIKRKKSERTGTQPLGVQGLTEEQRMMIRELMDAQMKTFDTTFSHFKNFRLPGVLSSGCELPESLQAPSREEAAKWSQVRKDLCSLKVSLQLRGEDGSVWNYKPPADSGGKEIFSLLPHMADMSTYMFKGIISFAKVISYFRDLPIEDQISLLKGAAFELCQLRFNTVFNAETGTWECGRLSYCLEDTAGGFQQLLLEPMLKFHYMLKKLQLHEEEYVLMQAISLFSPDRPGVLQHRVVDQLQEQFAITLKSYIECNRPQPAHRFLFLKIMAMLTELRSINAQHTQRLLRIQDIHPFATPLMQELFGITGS
Progesterone receptor (Homo sapiens), sequence (P06401 whole entry, looked up): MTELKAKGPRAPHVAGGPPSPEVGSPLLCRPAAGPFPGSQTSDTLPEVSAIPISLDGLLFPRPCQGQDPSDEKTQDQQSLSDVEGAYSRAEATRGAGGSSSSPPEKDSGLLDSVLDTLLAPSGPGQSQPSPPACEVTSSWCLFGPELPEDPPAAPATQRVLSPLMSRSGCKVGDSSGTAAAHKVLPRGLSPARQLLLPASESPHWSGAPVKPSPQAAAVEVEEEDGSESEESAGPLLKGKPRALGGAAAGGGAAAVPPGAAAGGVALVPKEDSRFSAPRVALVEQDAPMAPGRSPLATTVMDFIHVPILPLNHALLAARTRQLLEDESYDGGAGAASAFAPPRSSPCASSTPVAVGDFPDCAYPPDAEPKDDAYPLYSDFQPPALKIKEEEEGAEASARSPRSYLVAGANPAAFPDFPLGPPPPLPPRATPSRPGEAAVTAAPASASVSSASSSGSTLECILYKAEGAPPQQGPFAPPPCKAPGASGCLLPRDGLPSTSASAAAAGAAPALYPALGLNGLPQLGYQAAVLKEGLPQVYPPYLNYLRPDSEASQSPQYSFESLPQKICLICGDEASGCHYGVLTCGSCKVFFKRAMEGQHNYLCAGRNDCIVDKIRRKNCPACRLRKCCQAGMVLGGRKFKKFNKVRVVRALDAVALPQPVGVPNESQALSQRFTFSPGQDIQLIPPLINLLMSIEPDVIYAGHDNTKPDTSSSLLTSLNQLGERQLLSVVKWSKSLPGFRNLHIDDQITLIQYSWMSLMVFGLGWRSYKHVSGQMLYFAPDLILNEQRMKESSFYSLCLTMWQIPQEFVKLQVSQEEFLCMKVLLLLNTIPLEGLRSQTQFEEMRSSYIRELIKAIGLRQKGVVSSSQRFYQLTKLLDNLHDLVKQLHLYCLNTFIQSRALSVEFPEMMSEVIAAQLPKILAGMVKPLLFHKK

For `C1C[C@@H]2[C@H]3CC[C@H](C3)[C@@H]2C1`, the Potency entry in assay [1], in [2], in [3], in [4], in assay [5] and in assay [6] was “inactive” each time. In addition, the Potency result in assay [7], in assay [8], in assay [10], in assay [11], in assay [12] and in assay [13] was “inactive” in each case. Besides, the Potency result in [14] and in assay [15] was “inactive” in each case. Also, in assay [9], the compound was called inactive.

On to `COC(=O)CS`, for which the Potency result in assay [1], in assay [2], in assay [3], in [4], in assay [5] and in assay [6] was “inactive” throughout. In addition, the Potency entry in assay [7], in assay [8], in assay [10], in [11], in assay [12] and in assay [16] was “inactive” in each case. Also, the Potency entry in assay [13], in assay [14], in assay [15] and in [17] was “inactive” in each case. Besides, the compound was called inactive in [9].

On to `CC(C)(c1ccccc1)c1ccccc1`, for which the Potency entry in assay [1], in [2], in assay [3], in assay [4], in assay [5] and in assay [6] was “inactive” each time. In addition, the Potency entry in assay [7], in assay [8], in assay [10], in assay [11], in assay [12] and in [16] was “inactive” throughout. Moreover, the Potency entry in assay [13] and in [14] was “inactive” in each case. Besides, the compound was called inactive in assay [9]. Moreover, the Potency in assay [17] was 58.8 µM (active).

Take `COc1cc(C(=O)NCCCCCC(=O)O)cc(OC)c1OC`: the Potency result in assay [1], in assay [2], in assay [3], in assay [4], in assay [5] and in [6] was “inactive” in each case. Further, the Potency result in [7], in [8], in assay [10], in assay [11], in [12] and in [16] was “inactive” in each case. Also, the Potency result in [13], in [14], in assay [15], in assay [18], in [19] and in assay [17] was “inactive” in each case. For the same compound, in assay [9], the compound was classed as inactive.

As for `O=C(Cn1ccnc1[N+](=O)[O-])NCCO`, the Potency result in [1], in assay [2], in assay [3], in assay [4], in assay [5] and in [6] was “inactive” each time. The Potency entry in [7], in [8], in assay [10], in assay [11], in assay [12] and in assay [16] was “inactive” in each case. In addition, the Potency result in [13] and in [17] was “inactive” each time. Further, in [9], the result was inactive.

With `C=C(C)CCCC(C)CCO` (stereo unspecified), the Potency entry in assay [1], in assay [2], in assay [3], in assay [4], in [5] and in assay [6] was “inactive” in each case. Besides, the Potency entry in assay [7], in assay [8], in [10], in assay [11], in assay [12] and in assay [16] was “inactive” each time. For the same compound, the Potency result in [13], in assay [14] and in assay [17] was “inactive” each time. The outcome in assay [9] was inactive. Also, in [15], the Potency was 54.5 µM (active).

For the compound `NC(=O)c1ccncc1`, the Potency entry in assay [1], in assay [2], in assay [3], in [4], in assay [5] and in assay [6] was “inactive” throughout. The Potency entry in [7], in assay [8], in assay [10], in assay [11], in assay [12] and in assay [16] was “inactive” in each case. In addition, the Potency entry in [13], in assay [14], in assay [15] and in [17] was “inactive” throughout. Besides, the outcome in [9] was inactive.

For `CC(CCC(=O)O)C(=O)O` (stereo unspecified), the Potency entry in assay [1], in assay [2], in assay [3], in assay [4], in assay [5] and in [6] was “inactive” each time. For the same compound, the Potency result in [7], in [8], in assay [10], in assay [11], in assay [12] and in assay [13] was “inactive” each time. Further, the Potency entry in assay [14] and in [15] was “inactive” throughout. Moreover, the outcome in [9] was inactive.
